According to a collection of fitness landscapes (doi:10.1016/j.celrep.2020.107928):
In all, about 81,000 sequences were measured (“one-hybrid fitness for binding NBS DNA”: median about -0.1, highest 2% from about 0.36 on). The sample as a whole holds a higher share of the highest values than the screen did.

B1: Caulobacter ParB omega fusion; a variant is named by its letters at X, in order, B8GW30 (parent)
chain: MESVVVGEPGMSEGRRGLGRGLSALLGEVDAAPAQAPGEQLGGSREAPIEILQRNPDQPRRTFREEDLEDLSNSIREKGVLQPILVRPSPDTAGEYQIVAGERAWRAAQRAGLKTVPIMVRELDDLAVLEIGIIENVQRADLNVLEEALSYKVLMEKFERTQENIAQTIGKSXSHVANXMRLLXLPDEVQSYLVSGELTAXHARAIAAAADPVALAKQIIEGGLSVRETEALARKAPNLSAGKSKGGRPPRVKDTDTQALESDLSSVLGLDVSIDHRGSTGTLTITYATLEQLDDLCNRLTRGI

Variants of: B1
Test: one-hybrid fitness for binding NBS DNA (the Noc-binding site; scaled: cognate 1, non-cognate 0); higher = stronger binding
Settings: with NBS DNA site
Outline: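 Caulobacter ParB libraries with four specificity codons randomised were screened by bacterial one-hybrid selection in the E. coli USO strain, using a HIS3 reporter whose site lies 19 bp from the promoter. Selection ran for 48 hours at 37°C on M9 lacking histidine, with 0.1 mM IPTG and 5 mM 3-AT. Plasmids were Illumina-sequenced before and after selection, three replicate libraries were pooled, and variants with under 10 reads were dropped. Fitness is the log change in each variant's read ratio to wild type, rescaled against the cognate and non-cognate sites.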

KESF and IFWR cannot be ordered by “one-hybrid fitness for binding NBS DNA” value: ≤ 0.2 for the first, ≤ 0.2 for the second.

KAHR and AQIS cannot be ordered by “one-hybrid fitness for binding NBS DNA” value: ≤ 0.2 for the first, ≤ 0.2 for the second.

RGNV and HSPH cannot be ordered by “one-hybrid fitness for binding NBS DNA” value: ≤ 0.2 for the first, ≤ 0.2 for the second.

WDHG and KMKY cannot be ordered by “one-hybrid fitness for binding NBS DNA” value: ≤ 0.2 for the first, ≤ 0.2 for the second.

First: QYVQ
Second: QYRQ
The “one-hybrid fitness for binding NBS DNA” value of the first is lower: 0.313 for the first, 0.435 for the second.

Compared with QYKQ, QYCQ is lower in “one-hybrid fitness for binding NBS DNA” value: 0.394 for the first, ≤ 0.2 for the second.

QYNQ and QYSQ cannot be ordered by “one-hybrid fitness for binding NBS DNA” value: ≤ 0.2 for the first, ≤ 0.2 for the second.

RSEI and SPTR cannot be ordered by “one-hybrid fitness for binding NBS DNA” value: ≤ 0.2 for the first, ≤ 0.2 for the second.

Going from RTYY to RTKY, the “one-hybrid fitness for binding NBS DNA” value rises from ≤ 0.2 to 0.418.

Compared with RTKH, RTRY is lower in “one-hybrid fitness for binding NBS DNA” value: 0.651 for the first, 0.38 for the second.

RTVH and RPKY cannot be ordered by “one-hybrid fitness for binding NBS DNA” value: ≤ 0.2 for the first, ≤ 0.2 for the second.

Compared with RTVS, RTVP is lower in “one-hybrid fitness for binding NBS DNA” value: 0.39 for the first, ≤ 0.2 for the second.

RTVY and RTVN cannot be ordered by “one-hybrid fitness for binding NBS DNA” value: ≤ 0.2 for the first, ≤ 0.2 for the second.

RTDY and RTKD cannot be ordered by “one-hybrid fitness for binding NBS DNA” value: ≤ 0.2 for the first, ≤ 0.2 for the second.

QFSY and LCCW cannot be ordered by “one-hybrid fitness for binding NBS DNA” value: ≤ 0.2 for the first, ≤ 0.2 for the second.

SFAL and PWTQ cannot be ordered by “one-hybrid fitness for binding NBS DNA” value: ≤ 0.2 for the first, ≤ 0.2 for the second.

SYNN and PQEL cannot be ordered by “one-hybrid fitness for binding NBS DNA” value: ≤ 0.2 for the first, ≤ 0.2 for the second.

MDPA and QCMN cannot be ordered by “one-hybrid fitness for binding NBS DNA” value: ≤ 0.2 for the first, ≤ 0.2 for the second.

FPNL and PFHL cannot be ordered by “one-hybrid fitness for binding NBS DNA” value: ≤ 0.2 for the first, ≤ 0.2 for the second.

LLMP and FGTY cannot be ordered by “one-hybrid fitness for binding NBS DNA” value: ≤ 0.2 for the first, ≤ 0.2 for the second.

First: RTKP
Second: RTKN
The “one-hybrid fitness for binding NBS DNA” value of the first is lower: ≤ 0.2 for the first, 0.3 for the second.

First: RTKS
Second: ANHS
The “one-hybrid fitness for binding NBS DNA” value of the first is higher: 0.622 for the first, ≤ 0.2 for the second.

KTFT and KTDT cannot be ordered by “one-hybrid fitness for binding NBS DNA” value: ≤ 0.2 for the first, ≤ 0.2 for the second.

First: KTYT
Second: KTKT
The “one-hybrid fitness for binding NBS DNA” value of the first is lower: ≤ 0.2 for the first, 0.396 for the second.

Going from KTVT to KTRT, the “one-hybrid fitness for binding NBS DNA” value rises from ≤ 0.2 to 0.44.

HMYT and SGID cannot be ordered by “one-hybrid fitness for binding NBS DNA” value: ≤ 0.2 for the first, ≤ 0.2 for the second.

QDWR and DLYM cannot be ordered by “one-hybrid fitness for binding NBS DNA” value: ≤ 0.2 for the first, ≤ 0.2 for the second.

MQVF and PLIS cannot be ordered by “one-hybrid fitness for binding NBS DNA” value: ≤ 0.2 for the first, ≤ 0.2 for the second.

QIKD and QIKP cannot be ordered by “one-hybrid fitness for binding NBS DNA” value: ≤ 0.2 for the first, ≤ 0.2 for the second.

QCVY and QPKY cannot be ordered by “one-hybrid fitness for binding NBS DNA” value: ≤ 0.2 for the first, ≤ 0.2 for the second.

First: QGKY
Second: QCKY
The “one-hybrid fitness for binding NBS DNA” value of the first is lower: ≤ 0.2 for the first, 0.59 for the second.

QHVY and QSVY cannot be ordered by “one-hybrid fitness for binding NBS DNA” value: ≤ 0.2 for the first, ≤ 0.2 for the second.

First: QSKY
Second: QIKY
The “one-hybrid fitness for binding NBS DNA” value of the first is higher: 0.517 for the first, 0.364 for the second.

Compared with QHQY, QHKY is higher in “one-hybrid fitness for binding NBS DNA” value: ≤ 0.2 for the first, 0.529 for the second.

Going from GTNT to RTRV, the “one-hybrid fitness for binding NBS DNA” value rises from ≤ 0.2 to 0.288.

PYEG and AMAG cannot be ordered by “one-hybrid fitness for binding NBS DNA” value: ≤ 0.2 for the first, ≤ 0.2 for the second.

PRCC and MKRL cannot be ordered by “one-hybrid fitness for binding NBS DNA” value: ≤ 0.2 for the first, ≤ 0.2 for the second.

GLHC and WTLT cannot be ordered by “one-hybrid fitness for binding NBS DNA” value: ≤ 0.2 for the first, ≤ 0.2 for the second.

Compared with YTVE, QTKY is higher in “one-hybrid fitness for binding NBS DNA” value: ≤ 0.2 for the first, 0.658 for the second.

Compared with QTVY, QKNY is higher in “one-hybrid fitness for binding NBS DNA” value: ≤ 0.2 for the first, 0.26 for the second.

QTIY and QKVY cannot be ordered by “one-hybrid fitness for binding NBS DNA” value: ≤ 0.2 for the first, ≤ 0.2 for the second.

First: QKKY
Second: QMVY
The “one-hybrid fitness for binding NBS DNA” value of the first is higher: 0.498 for the first, ≤ 0.2 for the second.

QANY and QMPY cannot be ordered by “one-hybrid fitness for binding NBS DNA” value: ≤ 0.2 for the first, ≤ 0.2 for the second.

Going from QAVY to QAKY, the “one-hybrid fitness for binding NBS DNA” value rises from ≤ 0.2 to 0.531.

Going from QMKY to VVSE, the “one-hybrid fitness for binding NBS DNA” value falls from 0.516 to ≤ 0.2.

LAWC and RNCT cannot be ordered by “one-hybrid fitness for binding NBS DNA” value: ≤ 0.2 for the first, ≤ 0.2 for the second.

SKAC and MVPR cannot be ordered by “one-hybrid fitness for binding NBS DNA” value: ≤ 0.2 for the first, ≤ 0.2 for the second.

EELK and TSEY cannot be ordered by “one-hybrid fitness for binding NBS DNA” value: ≤ 0.2 for the first, ≤ 0.2 for the second.

HMMA and CPSC cannot be ordered by “one-hybrid fitness for binding NBS DNA” value: ≤ 0.2 for the first, ≤ 0.2 for the second.

TSCN and GRQR cannot be ordered by “one-hybrid fitness for binding NBS DNA” value: ≤ 0.2 for the first, ≤ 0.2 for the second.

Compared with QLKY, QLHY is lower in “one-hybrid fitness for binding NBS DNA” value: 0.46 for the first, ≤ 0.2 for the second.

QLVY and KCDL cannot be ordered by “one-hybrid fitness for binding NBS DNA” value: ≤ 0.2 for the first, ≤ 0.2 for the second.

First: SRHH
Second: QQLA
The “one-hybrid fitness for binding NBS DNA” value of the first is lower: ≤ 0.2 for the first, 0.294 for the second.

Compared with QQIA, QQQA is higher in “one-hybrid fitness for binding NBS DNA” value: ≤ 0.2 for the first, 0.357 for the second.

Compared with QQHA, QQKA is higher in “one-hybrid fitness for binding NBS DNA” value: 0.384 for the first, 0.628 for the second.

Going from QQAA to QQDA, the “one-hybrid fitness for binding NBS DNA” value falls from 0.347 to 0.25.

Going from QQSA to QQNA, the “one-hybrid fitness for binding NBS DNA” value rises from 0.37 to 0.421.

First: QQVA
Second: QQPA
The “one-hybrid fitness for binding NBS DNA” value of the first is higher: 0.271 for the first, ≤ 0.2 for the second.

PRNE and MSCY cannot be ordered by “one-hybrid fitness for binding NBS DNA” value: ≤ 0.2 for the first, ≤ 0.2 for the second.

IKIS and QDWF cannot be ordered by “one-hybrid fitness for binding NBS DNA” value: ≤ 0.2 for the first, ≤ 0.2 for the second.

Going from TRTG to QQCA, the “one-hybrid fitness for binding NBS DNA” value rises from ≤ 0.2 to 0.291.

Compared with QQYA, QQFA is lower in “one-hybrid fitness for binding NBS DNA” value: 0.303 for the first, 0.201 for the second.

Going from QQRA to QQWA, the “one-hybrid fitness for binding NBS DNA” value falls from 0.606 to 0.212.

Going from QQGA to RCVR, the “one-hybrid fitness for binding NBS DNA” value falls from 0.388 to 0.349.

Going from RPVR to RKVR, the “one-hybrid fitness for binding NBS DNA” value rises from 0.204 to 0.478.

Going from RKKM to RKKR, the “one-hybrid fitness for binding NBS DNA” value rises from 0.269 to 0.768.

RKKF and TEPD cannot be ordered by “one-hybrid fitness for binding NBS DNA” value: ≤ 0.2 for the first, ≤ 0.2 for the second.

First: QDCL
Second: HRKR
The “one-hybrid fitness for binding NBS DNA” value of the first is lower: ≤ 0.2 for the first, 0.395 for the second.

TRKP and TRVS cannot be ordered by “one-hybrid fitness for binding NBS DNA” value: ≤ 0.2 for the first, ≤ 0.2 for the second.

Going from PRKR to TRKS, the “one-hybrid fitness for binding NBS DNA” value rises from 0.4 to 0.437.

First: YRKR
Second: HRVR
The “one-hybrid fitness for binding NBS DNA” value of the first is higher: 0.377 for the first, ≤ 0.2 for the second.

YCKR and YRVR cannot be ordered by “one-hybrid fitness for binding NBS DNA” value: ≤ 0.2 for the first, ≤ 0.2 for the second.

HRYR and PRVR cannot be ordered by “one-hybrid fitness for binding NBS DNA” value: ≤ 0.2 for the first, ≤ 0.2 for the second.

Compared with PCKR, GNLD is lower in “one-hybrid fitness for binding NBS DNA” value: 0.205 for the first, ≤ 0.2 for the second.

ICLR and DVLD cannot be ordered by “one-hybrid fitness for binding NBS DNA” value: ≤ 0.2 for the first, ≤ 0.2 for the second.

AEAG and IGGG cannot be ordered by “one-hybrid fitness for binding NBS DNA” value: ≤ 0.2 for the first, ≤ 0.2 for the second.

AHLT and ARVR cannot be ordered by “one-hybrid fitness for binding NBS DNA” value: ≤ 0.2 for the first, ≤ 0.2 for the second.

First: ARYR
Second: ARKR
The “one-hybrid fitness for binding NBS DNA” value of the first is lower: ≤ 0.2 for the first, 0.364 for the second.

First: TRKN
Second: TRKR
The “one-hybrid fitness for binding NBS DNA” value of the first is lower: 0.212 for the first, 0.799 for the second.

Compared with TRVR, KFSD is lower in “one-hybrid fitness for binding NBS DNA” value: 0.215 for the first, ≤ 0.2 for the second.

ETGL and QTIN cannot be ordered by “one-hybrid fitness for binding NBS DNA” value: ≤ 0.2 for the first, ≤ 0.2 for the second.

QTID and QPPR cannot be ordered by “one-hybrid fitness for binding NBS DNA” value: ≤ 0.2 for the first, ≤ 0.2 for the second.

First: QSPR
Second: QTPD
The “one-hybrid fitness for binding NBS DNA” value of the first is higher: 0.27 for the first, ≤ 0.2 for the second.

Compared with QTPN, QTPR is higher in “one-hybrid fitness for binding NBS DNA” value: ≤ 0.2 for the first, 0.42 for the second.

Going from QTIR to QCPR, the “one-hybrid fitness for binding NBS DNA” value falls from 0.499 to 0.37.

FWRC and SYKP cannot be ordered by “one-hybrid fitness for binding NBS DNA” value: ≤ 0.2 for the first, ≤ 0.2 for the second.

HILC and CLQI cannot be ordered by “one-hybrid fitness for binding NBS DNA” value: ≤ 0.2 for the first, ≤ 0.2 for the second.

NVRS and IVEG cannot be ordered by “one-hybrid fitness for binding NBS DNA” value: ≤ 0.2 for the first, ≤ 0.2 for the second.

Going from QRFG to QSRG, the “one-hybrid fitness for binding NBS DNA” value rises from 0.249 to 0.319.

Going from QCGG to QRQG, the “one-hybrid fitness for binding NBS DNA” value rises from ≤ 0.2 to 0.366.

First: QCQG
Second: QRGG
The “one-hybrid fitness for binding NBS DNA” value of the first is lower: ≤ 0.2 for the first, 0.367 for the second.

QSQG and QCAG cannot be ordered by “one-hybrid fitness for binding NBS DNA” value: ≤ 0.2 for the first, ≤ 0.2 for the second.

Compared with QPGG, QCRG is higher in “one-hybrid fitness for binding NBS DNA” value: ≤ 0.2 for the first, 0.451 for the second.

Compared with QRAG, QPRG is lower in “one-hybrid fitness for binding NBS DNA” value: 0.37 for the first, ≤ 0.2 for the second.

PYIE and ACCM cannot be ordered by “one-hybrid fitness for binding NBS DNA” value: ≤ 0.2 for the first, ≤ 0.2 for the second.

VPMR and STTV cannot be ordered by “one-hybrid fitness for binding NBS DNA” value: ≤ 0.2 for the first, ≤ 0.2 for the second.

THKV and IMSF cannot be ordered by “one-hybrid fitness for binding NBS DNA” value: ≤ 0.2 for the first, ≤ 0.2 for the second.

With GCVM the “one-hybrid fitness for binding NBS DNA” value was ≤ 0.2.
